From PubChem BioAssay (Tox21)
Active and inactive are the calls of the source. Calls follow the shape of the full dose curve.

Each compound was assayed against Thyrotropin-releasing hormone receptor (Homo sapiens) (UniProt P34981) (assay: qHTS assay to identify small molecule agonists of the thyrotropin-releasing hormone receptor (TRHR) signaling pathway (AID 1346891;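 also: HEK293 cells expressing TRHR with calcium dye readout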)). Details: TRHR-HEK293 calcium fluorescence, agonist mode; series mostly up to 57.6 µM.
Source text: National Center for Advancing Translational Sciences [NCATS] NIH Chemical Genomics Center [NCGC] U.S. Environmental Protection Agency [EPA] National Institutes of Environmental Health Sciences [NIEHS] National Toxicology Program [NTP] Assay overview: Thyrotropin-releasing hormone (TRH) receptor (TRHR) is a G-protein-coupled receptor which binds the tripeptide thyrotropin releasing hormone. TRHR is found in the brain and, when bound by TRH, acts (through phospholipase C) to increase intracellular inositol trisphosphate. It plays a crucial role in the anterior pituitary where it controls the synthesis and secretion of thyroid stimulating hormone and prolactin. The TRHR-Hek293 assay is a cell-based assay, and it has the potential to screen G protein-coupled receptors. A compound/drug can either activate (agonist) or suppress (antagonist) GPCRs that can be monitored by levels of intracellular calcium. Using this assay, the Tox21 10K compound library was screened to identify potential TRHR agonists.
Assay Protocol Summary: The TRHR-Hek293 cells were dispensed at 1500cells/4uL/well in 1536-well black-clear bottom plates using a Multidrop dispenser. After the assay plates were incubated at a 37 C/5% CO2 incubator for 18 hours, 4 uL of Dye-Loading Solution was added to each well. The plates were incubated at 37 C for 2 hours. For agonist mode, 23 nL of compounds dissolved in DMSO, positive controls or DMSO only was transferred to the assay plate by a pin tool. The fluorescence intensity in the plates was measured using FDSS 7000EX kinetic plate reader for 3 min at 1 sec intervals. Each test compound was measured at 15 concentrations and in triplicates.

Chain of Thyrotropin-releasing hormone receptor (Homo sapiens) (P34981 whole entry, looked up): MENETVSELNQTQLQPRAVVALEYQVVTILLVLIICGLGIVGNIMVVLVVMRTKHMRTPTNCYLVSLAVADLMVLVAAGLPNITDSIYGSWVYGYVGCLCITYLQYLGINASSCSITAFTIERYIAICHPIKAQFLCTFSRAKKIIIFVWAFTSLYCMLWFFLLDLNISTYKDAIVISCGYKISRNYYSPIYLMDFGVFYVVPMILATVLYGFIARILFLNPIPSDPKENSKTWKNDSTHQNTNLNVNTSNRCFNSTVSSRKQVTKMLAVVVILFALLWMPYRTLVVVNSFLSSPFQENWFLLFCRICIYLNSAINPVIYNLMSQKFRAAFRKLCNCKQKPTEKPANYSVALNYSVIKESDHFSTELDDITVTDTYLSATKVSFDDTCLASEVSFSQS

Structure (SMILES) | outcome
C=C(C)C(=O)OCC(C)C | inactive
CN/C(=C\[N+](=O)[O-])NCCSCc1csc(CN(C)C)n1 | inactive
C=CCCCCCCCCC(=O)O | inactive
O=C1C(c2[nH]c3ccccc3c2O)=Nc2ccccc21 | inactive
CC(CCl)OP(=O)(OC(C)CCl)OC(C)CCl (stereo not given) | inactive
CC1(C)CC(N)CC(C)(CN)C1 (stereo not given) | inactive
C[C@]12CCC(=O)C=C1CC[C@@H]1[C@@H]2[C@@H](O)C[C@@]2(C)[C@H]1CC[C@]2(O)C(=O)CO | inactive
c1ccc(Oc2ccccc2)cc1 | inactive
CCCOC(=O)c1ccccc1 | inactive
CCO[Si](CCCN)(OCC)OCC | inactive
N#Cc1ccccc1 | inactive
CC(C)CCCCCCCOC(=O)CCCCC(=O)OCCCCCCCC(C)C | inactive
CC(C)OP(=O)(CP(=O)(OC(C)C)OC(C)C)OC(C)C | inactive
C=C(C)CNCC | inactive
Nc1nc(N)nc(-c2ccccc2)n1 | inactive
O=C(O)Cn1c(=O)n(Cc2ccc(Br)cc2F)c(=O)c2ccc(Cl)cc21 | inactive
Cc1ccc2ncccc2c1 | inactive
NCCNCCN | inactive
CN1C(=O)CC[C@H]1c1cccnc1 | inactive
CC(C)(Oc1ccc(CCNC(=O)c2ccc(Cl)cc2)cc1)C(=O)O | inactive

Structure (SMILES) | outcome
CN(C)c1ccc(Cc2ccc(N(C)C)cc2)cc1 | inactive
Clc1ccccn1 | inactive
CCCCCCCCCCCCCCCCO | inactive
COc1ccc(CCC(C)=O)cc1 | inactive
CCNC(=S)NCC | inactive
C=CC(=O)OCCC(=O)O | inactive
CC1(C)OC[C@@H]2O[C@@]3(C(=O)O)OC(C)(C)O[C@H]3[C@@H]2O1 | inactive
CC(=O)CCC=C(C)C | inactive
COc1cc(OC)c(C(=O)CCCN2CCCC2)c(OC)c1 | inactive
CCOCCOCCOCCO | inactive
CC(=O)OCc1ccccc1 | inactive
O=C1c2ccccc2CCc2ccccc21 | inactive
O=S(=O)(O)c1ccc(N=Nc2c(O)ccc3cc(S(=O)(=O)O)ccc23)cc1 | inactive
COc1ccc(C)cc1N | inactive
COc1ccccc1OCC(O)CO (stereo not given) | inactive
CCCCC(C=O)CC (stereo not given) | inactive
CC(CCO)CC(C)(C)C (stereo not given) | inactive
CCCCCCCCCCO | inactive
C=Cc1ccc(C)cc1 | inactive
CC(=O)CC(C)(C)O | inactive
